Our source for the outcome and AC50 values is PubChem BioAssay (EPA / NIEHS).

The source made the active and inactive calls. Rule for the calls: active = hit-call score of the fitted dose curve at least 0.9, where 1 is the maximum; inactive = score below 0.9.

Read-out in assay [1]: Tissue Factor, F3 (gene 2152)
As to the kind of experiment: BSK_CASM3C_TissueFactor: BioMAP Diversity Plus: CASM3C Assay for Tissue Factor Biomarker Activity (AID 2283052).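 Note: cell surface tissue factor protein level read by ELISA.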 The note with it: primary human coronary artery smooth muscle cells; actives raise or lower the signal.

Read-out in assay [2]: Interferon-gamma inducible Protein 10 (IP10), CXCL10 (gene 3627)
Kind of assay: BSK_hDFCGF_IP10: BioMAP Diversity Plus: hDFCGF Assay for Interferon-gamma inducible Protein 10 (IP10) Biomarker Activity (AID 2283053). The following applies: primary human foreskin fibroblasts; actives raise or lower the signal. The procedure, abridged:
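ELISA quantification of IP-10 after a 24 h chemical exposure of human dermal foreskin fibroblast primary cultures. Both increases and decreases versus DMSO fitted.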

Read-out in assay [3]: Urokinase-type plasminogen activator receptor (uPAR), PLAUR (gene 5329)
Kind of assay: BSK_CASM3C_uPAR: BioMAP Diversity Plus: CASM3C Assay for Urokinase-type plasminogen activator receptor (uPAR) Biomarker Activity (AID 2283054).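 Note: cell-surface uPAR protein level quantified by ELISA.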 The following applies: primary human coronary artery smooth muscle cells; actives raise or lower the signal.

Read-out in assay [4]: Vascular cell adhesion molecule 1 (VCAM1), VCAM1 (gene 7412)
Kind of assay: BSK_CASM3C_VCAM1: BioMAP Diversity Plus: CASM3C Assay for Vascular cell adhesion molecule 1 (VCAM1) Biomarker Activity (AID 2283055).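 Note: VCAM-1 protein level quantified by ELISA on the cells.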 The following applies: primary human coronary artery smooth muscle cells; actives raise or lower the signal.

Read-out in assay [5]: Collagen III, COL3A1 (gene 1281)
As to the kind of experiment: BSK_hDFCGF_CollagenIII: BioMAP Diversity Plus: hDFCGF Assay for Collagen III Biomarker Activity (AID 2283056). The note with it: primary human foreskin fibroblasts; actives raise or lower the signal. The procedure, abridged:
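ELISA readout of Collagen III in human dermal (foreskin) fibroblasts, taken 24 h post-treatment. Gain or loss relative to DMSO vehicle fitted in both directions.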

Read-out in assay [6]: Epidermal growth factor receptor (EGFR), EGFR (gene 1956)
Kind of assay: BSK_hDFCGF_EGFR: BioMAP Diversity Plus: hDFCGF Assay for Epidermal growth factor receptor (EGFR) Biomarker Activity (AID 2283057). The note with it: primary human foreskin fibroblasts; actives raise or lower the signal. The procedure, abridged:
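EGFR levels by ELISA in human dermal fibroblast cultures, 24 h post-treatment, fitted bidirectionally versus DMSO. Parallel wells stained with sulforhodamine B to detect overt cytotoxicity.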

Read-out in assay [7]: Interleukin-8 (IL8), CXCL8 (gene 3576)
As to the kind of experiment: BSK_hDFCGF_IL8: BioMAP Diversity Plus: hDFCGF Assay for Interleukin-8 (IL8) Biomarker Activity (AID 2283058). The following applies: primary human foreskin fibroblasts; actives raise or lower the signal. The procedure, abridged: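 IL-8 levels read by ELISA at 24 hours after dosing human skin fibroblast cultures. Parallel SRB staining assessed overt cytotoxicity, and gain or loss of signal was fitted against DMSO control.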

Assay [8] in a line: BSK_hDFCGF_Proliferation: Cell Proliferation Assessment in the BioMAP Diversity Plus: hDFCGF Assay (AID 2283059).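 Note: curves fitted for both rise and fall of signal versus DMSO baseline.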 The note with it: primary human foreskin fibroblasts. In a few lines: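 Total protein read at 560 nm after 0.1% SRB staining of TCA-fixed human skin fibroblasts, […]. Activity is fitted in both directions relative to DMSO as baseline.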

Read-out in assay [9]: Macrophage colony-stimulating factor (MCSF), CSF1 (gene 1435)
As to the kind of experiment: BSK_hDFCGF_MCSF: BioMAP Diversity Plus: hDFCGF Assay for Macrophage colony-stimulating factor (MCSF) Biomarker Activity (AID 2283060). The following applies: primary human foreskin fibroblasts; actives raise or lower the signal. The procedure, abridged: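 M-CSF levels read by ELISA at 24 h post-dosing in human skin fibroblasts. Parallel cultures stained with SRB assessed cytotoxicity at the same time point; response fitted in both directions against the DMSO baseline.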

Assay [10] can be described thus: BSK_hDFCGF_SRB: Viability Assessment in the BioMAP Diversity Plus: hDFCGF Assay (AID 2283061).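 Note: cells exposed to compound for 24 h before the read.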 The note with it: primary human foreskin fibroblasts. The procedure, abridged:
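Viability was read as total protein: after 10% TCA fixation, wells were stained with 0.1% sulforhodamine B and read at 560 nm. Primary human foreskin fibroblasts were dosed for 24 h, with bidirectional fitting versus DMSO.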

Turning to `O=P(OCCCl)(OCCCl)OCCCl`, the result in assay [1], in assay [2], in [3], in assay [4], in assay [5] and in assay [6] was inactive. For the same compound, the outcome in assay [7], in assay [8], in assay [9] and in [10] was inactive.
Consider `C[C@]12C=CC3=C4CCC(=O)C=C4CC[C@H]3[C@@H]1CC[C@@H]2O`, for which the outcome in assay [1], in assay [2], in assay [3], in [4], in assay [5] and in [6] was inactive. Also, the outcome in [7], in assay [8], in assay [9] and in assay [10] was inactive.
`CN(C)[C@@H]1C(=O)C(C(N)=O)=C(O)[C@@]2(O)C(=O)C3=C(O)c4c(O)cccc4[C@@](C)(O)[C@H]3C[C@@H]12`: the outcome in [1], in assay [2], in [3], in [4], in assay [5] and in [6] was inactive. For the same compound, the outcome in [7], in assay [9] and in assay [10] was inactive. Besides, the half-maximal activity concentration (AC50) (in general, the concentration at which the activity in the assay is half-maximal) in [8] is 22.9 µM (active).
As for `COP(=S)(OC)SCN1C(=O)c2ccccc2C1=O`, the result in assay [1], in assay [2], in [3], in assay [4], in [5] and in [6] was inactive. Further, the outcome in assay [7], in [8], in assay [9] and in [10] was inactive.
For `[Cl-].[Cl-].[Hg+2]`, the AC50 was 32.6 µM (active) in [1]; 11.5 µM (active) in [2]; 34.4 µM (active) in assay [3]; 26.5 µM (active) in assay [4]; 11.6 µM (active) in [5]; 13.6 µM (active) in [7]. Also, the AC50 was 4.83 µM (active) in assay [8], 10.7 µM (active) in [9] and 12.1 µM (active) in assay [10]. Further, in assay [6], the outcome was inactive.
As to `CCOC(=O)[C@]1(c2ccccc2)Oc2ccccc2[C@@H]1N`, the outcome in [1], in assay [3], in [4] and in assay [6] was inactive. Also, the AC50 in [2] was 36.6 µM (active); in [5] it was 31.9 µM (active); in assay [7], 32.2 µM (active); in assay [8], 17.8 µM (active); in assay [9], 28.4 µM (active); in assay [10], 26.9 µM (active).
Regarding `CC(C)(C)OOC(=O)c1ccccc1`, the result in [1], in assay [3], in [4] and in [6] was inactive. The half-maximal activity concentration (AC50) is 33.2 µM (active) in assay [2]; 35.1 µM (active) in assay [5]; 34.3 µM (active) in assay [7]; 20 µM (active) in assay [8]; 34.1 µM (active) in [9]; 30.9 µM (active) in assay [10].
On to `CC(C)(O)c1cnn2c(-c3ccc(F)c(-c4c(F)cccc4C#N)c3)cnc2n1`, for which the outcome in [1], in [2], in assay [3], in assay [4], in assay [6] and in assay [7] was inactive. Further, the result in assay [8], in [9] and in [10] was inactive. Moreover, the AC50 in [5] is 5.96 µM (active).
On to `ClCCOCCCl`, for which the result in [1], in assay [2], in [3], in assay [4], in assay [5] and in assay [6] was inactive. Besides, the result in assay [7], in assay [8], in [9] and in assay [10] was inactive.
In the case of `[As]#[In]`, the result in [1], in assay [2], in assay [3], in [4], in [5] and in assay [6] was inactive. Further, the outcome in assay [7], in [8], in assay [9] and in assay [10] was inactive.
With `c1ccc(C2CO2)cc1` (centres undefined), the result in assay [1], in assay [2], in assay [3], in assay [4], in assay [5] and in assay [6] was inactive. Moreover, the result in assay [7], in assay [8], in assay [9] and in assay [10] was inactive.
For the compound `C=CCc1ccc2c(c1)OCO2`, the outcome in assay [1], in assay [2], in assay [3], in assay [4], in assay [5] and in assay [6] was inactive. The result in [7], in assay [8], in assay [9] and in [10] was inactive.
Turning to `CN(C)C(=O)Nc1ccc(Cl)cc1`, the result in assay [1], in assay [2], in assay [3], in assay [4], in [5] and in assay [6] was inactive. In addition, the outcome in assay [7], in assay [8], in assay [9] and in assay [10] was inactive.
Regarding `C1=Cc2cccc3cccc1c23`, the outcome in assay [1], in assay [2], in [3], in assay [4], in [5] and in assay [6] was inactive. Also, the result in assay [7], in assay [8], in [9] and in assay [10] was inactive.
For the compound `O=[N+]([O-])c1ccc(Oc2ccc(Cl)cc2Cl)cc1`, the result in assay [1], in [3], in [4], in assay [6], in assay [7] and in assay [10] was inactive. In addition, the AC50 is 20 µM (active) in assay [2], 12.1 µM (active) in [5], 20 µM (active) in assay [8] and 13.1 µM (active) in assay [9].
As for `CS(=O)(=O)NC(=O)c1cc(Oc2ccc(C(F)(F)F)cc2Cl)ccc1[N+](=O)[O-]`, the outcome in [2], in [3], in assay [4], in [5], in assay [6] and in assay [7] was inactive. In addition, the result in [8], in assay [9] and in assay [10] was inactive.
For the compound `OCCCl`, the result in assay [1], in [2], in assay [3], in assay [4], in assay [5] and in assay [6] was inactive. For the same compound, the result in assay [7], in assay [8], in [9] and in assay [10] was inactive.
`CCCCOC(=O)c1ccccc1C(=O)OCc1ccccc1`: the result in assay [1], in assay [2], in [3], in assay [4], in assay [6] and in [7] was inactive. Also, the result in assay [8] and in assay [10] was inactive. Moreover, the half-maximal activity concentration (AC50) was 13 µM (active) in assay [5] and 11.8 µM (active) in assay [9].
Take `CC(C)(C)C(O)(CCc1ccc(Cl)cc1)Cn1cncn1` (centres undefined): the result in [1], in [2], in assay [3], in assay [4], in assay [5] and in assay [6] was inactive. Besides, the outcome in assay [7], in [9] and in assay [10] was inactive. For the same compound, in [8], the AC50 is 0.299 µM (active).
On to `CNC(=O)Oc1cccc2c1OC(C)(C)C2`, for which the result in assay [1], in assay [2], in assay [3], in assay [4], in assay [5] and in [6] was inactive. Also, the result in assay [7], in assay [8], in [9] and in [10] was inactive.
Take `COC(=O)c1ccccc1N`: the outcome in assay [1], in [2], in assay [3], in [4], in assay [5] and in assay [6] was inactive. Moreover, the result in assay [7], in assay [8], in assay [9] and in assay [10] was inactive.
